Data published in PubChem BioAssay (NCI).
About 83,000 compounds went through this panel and 20% of them were active in at least one assay; those are over-represented in the sample as a whole.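 96-well plates, one dose, 48 hours. Percent growth reported; active if below 10.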 Unmarked numbers belong to inactive results. Active and inactive are the calls of the source.

How the values were obtained:
Test in all cases: NCI-60 one-dose screen, 48 h (100 = growth as untreated, 0 = no growth, -100 = all killed)
Settings in all cases: 10 µM unless noted
HCT-15 colon = system: HCT-15 colon
HT29 colon = system: HT29 colon
SNB-75 CNS = system: SNB-75 CNS
SNB-19 CNS = system: SNB-19 CNS
U251 CNS = system: U251 CNS
PC-3 prostate = system: PC-3 prostate
SK-MEL-5 melanoma = system: SK-MEL-5 melanoma
UACC-62 melanoma = system: UACC-62 melanoma
LOX IMVI melanoma = system: LOX IMVI melanoma
SK-MEL-28 melanoma = system: SK-MEL-28 melanoma

Structure (SMILES)	growth (HCT-15 colon)	growth (HT29 colon)	growth (SNB-75 CNS)	growth (SNB-19 CNS)	growth (U251 CNS)	growth (PC-3 prostate)	growth (SK-MEL-5 melanoma)	growth (UACC-62 melanoma)	growth (LOX IMVI melanoma)	growth (SK-MEL-28 melanoma)
COc1ccc(/C(C)=N/NC(=O)CSc2nc3ccccc3c(=O)n2CCc2ccc(S(N)(=O)=O)cc2)cc1	65.3%	-10% (active)	-26.2% (active)	35.4%	-32.9% (active)	-12.8% (active)	-26.3% (active)	27.3%	28.3%	43.1%
CCCCn1cnc2c(SCc3ccc([N+](=O)[O-])cc3)nc(N)nc21	88.2%	98.6%	95.7%	86%	90.6%	89.8%	85.8%	80.4%	88%	117%
CN(C)CCCN1c2ccccc2CCc2ccccc21	96.6%	83.5%	50.8%	94.1%	91.6%	82.8%	75.3%	94%	106%	102%
COc1ccc2nc(-c3ccc(-c4noc(-c5ccc(Cl)cc5)n4)cc3)[nH]c2c1	75.8%	82%	31.8%	95.6%	78.2%	67.1%	78.8%	58.3%	57.3%	79.7%
O=C1OCC2=C1C(c1ccccc1)c1cc3c(cc1N2CCO)OCO3 (stereo not given)	24%	12.5%	31.4%	36%	20.3%	24.5%	-12.3% (active)	28.9%	37%	50.5%
CC(=O)Oc1ccccc1C(=O)Nc1ncc([N+](=O)[O-])s1	32.3%	44.9%	46.4%	41.7%	39.2%	10.1%	22.8%	1.31% (active)	23.4%	49.3%
N/C(=N\OC(=O)c1ccccc1)C(C(=O)NOC(=O)c1ccccc1)C1CCCCC1 (stereo not given)	53.3%	96.7%	35.7%	76%	-25% (active)	54.5%	74.3%	56.6%	-85.2% (active)	93.3%
COc1cc(OC)cc(-c2ccc(-c3ccc(C(=N)N)s3)s2)c1	-77.4% (active)	-87.4% (active)	-91.5% (active)	-82.9% (active)	-90.1% (active)	-83.9% (active)	-97.4% (active)	-90.5% (active)	-71.6% (active)	-85.3% (active)
CC1(C)CC(=O)c2cc3c(N)c(C(=O)Nc4ccc(Cl)cc4)sc3nc2C1	108%	96.4%	114%	114%	103%	105%	96%	105%	109%	118%
S=C(S)Oc1cccc2cccnc12	105%	98%	87%	107%	105%	84.7%	110%	96.4%	98.9%	109%
COc1ccc(-c2cnc(-c3ccncc3-c3cccc(OC)c3)o2)cc1	7.4% (active)	-36.6% (active)	41.2%	25.8%	24.3%	16.9%	-20.4% (active)	24.9%	27.3%	57.6%
Oc1ccccc1-c1nnc(COc2ccc(Cl)cc2Cl)o1	27.4%	60.3%	86.6%	53.5%	41.5%	47.8%	32.3%	25.1%	25.5%	68.9%
COc1ccc2c(c1)sc1nc(-c3ccccc3)c(-c3cccc4ccccc34)n12	23%	1.35% (active)	23.2%	29.8%	21.3%	24.3%	24.9%	35.5%	38.6%	52.1%
O=C1/C=C/[C@@H](O)[C@@H]2C[C@@H](O)C[C@H]2/C=C/CCC[C@H]([C@@H](O)CO)O1	95.3%	80.2%	84%	66.5%	69.1%	88.7%	4.48% (active)	62.5%	38.7%	38.8%
CCOC(=O)C(CCCCC(NC(C)=O)(C(=O)OCC)C(=O)OCC)(NC(C)=O)C(=O)OCC	106%	100%	95.3%	110%	104%	101%	104%	99.5%	98.3%	97%
O=C(CCl)Nc1cc(O)c2c(c1)C(=O)c1cccc(O)c1C2=O	-82.2% (active)	-88% (active)	7.38% (active)	-36.5% (active)	-96.2% (active)	-63.6% (active)	-95% (active)	-67.3% (active)	-68.2% (active)	2.89% (active)
CCOC(=O)CCN(CCC(=O)OCC)c1ccccc1	101%	99.7%	93.9%	104%	92.5%	93%	96.4%	99.4%	95.8%	117%
COc1cc(/C=C\c2cc(/C=C\c3ccc(O)c(OC)c3)n(C(=O)Nc3ccc(C(F)(F)F)cc3)n2)ccc1O	25.5%	3.5% (active)	71.8%	48.7%	9.71% (active)	38%	35.4%	31.1%	9.11% (active)	58%
O=C(/C=C/c1ccccc1)c1c[nH]c2ccccc2c1=O	4.67% (active)	8.44% (active)	-15.6% (active)	16.3%	11.6%	26.7%	43.4%	29.2%	-32.6% (active)	66.4%
C=CCN(CC#N)CC=C	116%	94.5%	96.2%	109%	100%	91%	94.9%	102%	101%	104%
CC1(C)CN(CCNc2nccc(-c3c(-c4cccc(O)c4)nc4sccn34)n2)S(=O)(=O)N1	95.7%	54.4%	30.5%	87.8%	74%	50.8%	58.4%	-8.38% (active)	18.2%	20.1%
COc1cc(/C=C/c2cc(/C=C/c3ccc(O)c(OC)c3)n(C(=O)c3ccccc3Br)n2)ccc1O	16.2%	0.381% (active)	27.3%	36.2%	35.1%	12.9%	-1.91% (active)	3.48% (active)	9.29% (active)	28.6%
Clc1ccccc1CNc1c2ccccc2nc2ccccc12	13.6%	5.54% (active)	43.1%	25.8%	23.2%	17.1%	41.8%	41%	4.83% (active)	50.5%
COc1cc(NC(=O)CSc2nc3ccc(Cl)cc3c(=O)n2Cc2ccccc2)cc(OC)c1OC	88.3%	56.5%	53.4%	88.3%	55.5%	71.1%	45.5%	43.2%	74.5%	78.2%
CCN(CC)c1ccc(/C=N/NC(=O)C[N+](C)(C)C)cc1	101%	103%	93.8%	113%	102%	95.7%	104%	101%	97%	108%
Cc1ccc(Nc2cc(Cl)c([N+](=O)[O-])cc2[N+](=O)[O-])cc1	16.8%	3.12% (active)	96%	85.8%	25.8%	55.3%	53.6%	48.7%	9.04% (active)	71.5%
CC(C)c1ccc2c(c1)CCC1C2CCCC1(C)NCc1ccccc1 (stereo not given)	6.42% (active)	16.2%	85.3%	104%	48%	85.4%	27.5%	-27.4% (active)	52.1%	-32% (active)
